PubChem BioAssay (EPA / NIEHS)
Active and inactive are the calls of the source. How the source made its calls: active means hit-call score of the fitted dose curve at least 0.9, where 1 is the maximum; inactive means score below 0.9.

Tests used:
Settings in all cases: mRNA level, 48 h; actives raise or lower the signal
[1] = read-out: Tumor necrosis factor receptor superfamily member 6 (Homo sapiens) (UniProt P25445); test: LTEA_HepaRG_FAS: Life Technologies and Expression Analysis (LTEA) Assay for Fas cell surface death receptor (FAS) using HepaRG (AID 2283447)
Method in brief: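 Differentiated human HepaRG cells, pre-cultured 48 h, were exposed in duplicate for 48 h to 8-point half-log concentrations (top 100 uM, 0.5% DMSO) in serum-free induction medium; FAS mRNA measured by qRT-PCR, normalized to ACTB/GAPDH/POLR2A, bidirectional fit versus DMSO.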

[2] = read-out: Fatty acid synthase (Homo sapiens) (UniProt P49327); test: LTEA_HepaRG_FASN: Life Technologies and Expression Analysis (LTEA) Assay for Fatty Acid Synthase (FASN) using HepaRG (AID 2283448)
Method in brief: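 HepaRG, 48 h exposure, 8-pt half-log series top 100 uM, 0.5% DMSO vehicle, duplicates. Readout: FASN transcript by Fluidigm qRT-PCR; housekeeping-normalized; bidirectional curve fit vs DMSO baseline.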

[3] = read-out: Cyclin D2 (CCND2), CCND2 (gene 894); test: LTEA_HepaRG_CCND2: Life Technologies and Expression Analysis (LTEA) Assay for Cyclin D2 (CCND2) using HepaRG (AID 2283449);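 further: CCND2 transcript measured by TaqMan qRT-PCR and normalised to three housekeeping genes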
Method in brief: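 In this HepaRG study, an eight-point concentration series (max 100 uM, 0.5% DMSO) is applied for 48 h. CCND2 mRNA change is derived by qRT-PCR normalised to ACTB, GAPDH and POLR2A.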

[4] = read-out: Cyclin Dependent Kinase Inhibitor 1A (CDKN1A), CDKN1A (gene 1026); test: LTEA_HepaRG_CDKN1A: Life Technologies and Expression Analysis (LTEA) Assay for Cyclin Dependent Kinase Inhibitor 1A (CDKN1A) using HepaRG (AID 2283450)
Method in brief: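 Differentiated human HepaRG cells, pre-cultured 48 h, were exposed in duplicate for 48 h in serum-free induction medium to eight half-log concentrations up to 100 uM (0.5% DMSO). CDKN1A mRNA was measured by qRT-PCR, normalized to ACTB/GAPDH/POLR2A, bidirectionally fitted versus DMSO.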

[5] = read-out: Cyclin D1 (CCND1), CCND1 (gene 595); test: LTEA_HepaRG_CCND1: Life Technologies and Expression Analysis (LTEA) Assay for Cyclin D1 (CCND1) using HepaRG (AID 2283451);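 on AC50: TaqMan qRT-PCR transcript level normalised to ACTB GAPDH and POLR2A housekeeping genes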
Method in brief: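 Differentiated human HepaRG cells in serum-free induction medium were exposed 48 h to eight half-log concentrations up to 100 uM in 0.5% DMSO; mRNA quantified by TaqMan qRT-PCR, normalized to ACTB, GAPDH, POLR2A, fitted bidirectionally versus DMSO.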

[6] = read-out: catalase (CAT), CAT (gene 847); test: LTEA_HepaRG_CAT: Life Technologies and Expression Analysis (LTEA) Assay for catalase (CAT) using HepaRG (AID 2283452);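 on AC50: TaqMan qRT-PCR signal normalized to ACTB GAPDH and POLR2A housekeeping genes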
Method in brief: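 Differentiated HepaRG cells in serum-free induction medium were dosed 48 h in duplicate, eight half-log concentrations from 100 uM in 0.5% DMSO. Transcript measured by TaqMan qRT-PCR, normalised to ACTB/GAPDH/POLR2A, fitted bidirectionally against DMSO.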

[7] = read-out: flavin-containing dimethylaniline monooxygenases 3 (FMO3), FMO3 (gene 2328); test: LTEA_HepaRG_FMO3: Life Technologies and Expression Analysis (LTEA) Assay for flavin-containing dimethylaniline monooxygenases 3 (FMO3) using HepaRG (AID 2283453);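 on AC50: FMO3 transcript by TaqMan qRT-PCR normalized to ACTB GAPDH and POLR2A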
Method in brief: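 Eight-point concentration-response in serum-free HepaRG cultures (top 100 uM, 0.5% DMSO, 48 h). Read-out: FMO3 mRNA level normalized to three endogenous control genes, fitted bidirectionally versus vehicle.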

[8] = read-out: CFLAR gene, CFLAR (gene 8837); test: LTEA_HepaRG_CFLAR: Life Technologies and Expression Analysis (LTEA) Assay for CFLAR gene using HepaRG (AID 2283455)
Method in brief: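 Gain- or loss-of-signal changes in CFLAR transcript were fitted bidirectionally relative to 0.5% DMSO. Cells (HepaRG, duplicate wells) were dosed for 48 h across eight half-log concentrations topping at 100 uM; quantitation by TaqMan qRT-PCR.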

[9] = read-out: Forkhead box O1 (FOXO1), FOXO1 (gene 2308); test: LTEA_HepaRG_FOXO1: Life Technologies and Expression Analysis (LTEA) Assay for Forkhead box O1 (FOXO1) using HepaRG (AID 2283456)
Method in brief: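 Using one lot of HepaRG hepatic cells kept in 0.5% DMSO, the team applied test chemicals in duplicate, half-log dilutions from 100 uM, for 48 h. Expression, normalised to ACTB/GAPDH/POLR2A, was compared with vehicle in either direction.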

[10] = read-out: growth arrest and DNA damage 45 (GADD45A), GADD45A (gene 1647); test: LTEA_HepaRG_GADD45A: Life Technologies and Expression Analysis (LTEA) Assay for growth arrest and DNA damage 45 (GADD45A) using HepaRG (AID 2283458)
Method in brief: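 HepaRG, 48 h exposure, 8 conc. (top 100 uM, half-log steps), 0.5% DMSO vehicle, duplicates. Read-out: qRT-PCR mRNA level, housekeeping-normalized (ACTB/GAPDH/POLR2A). Curves fit bidirectionally vs DMSO baseline.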

[11] = read-out: Forkhead box O3 (FOXO3), FOXO3 (gene 2309); test: LTEA_HepaRG_FOXO3: Life Technologies and Expression Analysis (LTEA) Assay for Forkhead box O3 (FOXO3) using HepaRG (AID 2283459)
Method in brief: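 Gene-expression endpoint: FOXO3 transcript level by qRT-PCR in HepaRG cultures treated 48 h with chemicals up to 100 uM (half-log, 0.5% DMSO vehicle).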

[12] = read-out: ABC Transporter (ABCB1), ABCB1 (gene 5243); test: LTEA_HepaRG_ABCB1: Life Technologies and Expression Analysis (LTEA) Assay for ABC Transporter (ABCB1) using HepaRG (AID 2283460)
Method in brief: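 Human liver HepaRG line treated 48 h with up to 100 uM compound (eight half-log points, 0.5% DMSO); ABCB1 mRNA change fitted bidirectionally against DMSO controls.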

[13] = read-out: growth arrest and DNA damage 45 (GADD45B), GADD45B (gene 4616); test: LTEA_HepaRG_GADD45B: Life Technologies and Expression Analysis (LTEA) Assay for growth arrest and DNA damage 45 (GADD45B) using HepaRG (AID 2283461)
Method in brief: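 Differentiated HepaRG cells, plated 48 h then switched to serum-free induction medium, were exposed 48 h in duplicate to eight half-log concentrations from 100 uM in 0.5% DMSO; mRNA quantified by qRT-PCR, normalized to ACTB/GAPDH/POLR2A, bidirectional fit versus DMSO.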

[14] = read-out: ABC Transporter (ABCC3), ABCC3 (gene 8714); test: LTEA_HepaRG_ABCC3: Life Technologies and Expression Analysis (LTEA) Assay for ABC Transporter (ABCC3) using HepaRG (AID 2283462)
Method in brief: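 HepaRG cells in serum-free induction medium were exposed for 48 h in duplicate to 8-point half-log concentrations topping at 100 uM in 0.5% DMSO. ABCC3 mRNA was measured by qRT-PCR normalized to ACTB, GAPDH and POLR2A, with bidirectional fitting versus DMSO.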

[15] = read-out: ABC Transporter (ABCB11), ABCB11 (gene 8647); test: LTEA_HepaRG_ABCB11: Life Technologies and Expression Analysis (LTEA) Assay for ABC Transporter (ABCB11) using HepaRG (AID 2283463)
Method in brief: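 Using HepaRG cultures held in 0.5% DMSO, chemicals were tested at half-log dilutions from 100 uM for 48 h. Induction or suppression of ABCB11 mRNA, normalized to ACTB, GAPDH and POLR2A, was fitted bidirectionally against vehicle.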

[16] = read-out: ABC Transporter (ABCC2), ABCC2 (gene 1244); test: LTEA_HepaRG_ABCC2: Life Technologies and Expression Analysis (LTEA) Assay for ABC Transporter (ABCC2) using HepaRG (AID 2283464)
Method in brief: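 HepaRG cells were plated 48 h, switched to serum-free induction medium, then exposed in duplicate for 48 h to 8 concentrations (top 100 uM, half-log steps, 0.5% DMSO). ABCC2 mRNA was measured by qRT-PCR normalized to ACTB/GAPDH/POLR2A; bidirectional fitting versus DMSO.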

[17] = read-out: Broad substrate specificity ATP-binding cassette transporter ABCG2 (Homo sapiens) (UniProt Q9UNQ0); test: LTEA_HepaRG_ABCG2: Life Technologies and Expression Analysis (LTEA) Assay for ABC Transporter (ABCG2) using HepaRG (AID 2283465)
Method in brief: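 Gene expression of ABCG2 in HepaRG liver cells is quantified by qRT-PCR following 48 h exposure across an eight-point series topping at 100 uM. Values come from bidirectional fitting relative to DMSO vehicle.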

[18] = read-out: ATP-citrate lyase (ACLY), ACLY (gene 47); test: LTEA_HepaRG_ACLY: Life Technologies and Expression Analysis (LTEA) Assay for ATP-citrate lyase (ACLY) using HepaRG (AID 2283466)
Method in brief: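 ACLY expression changes in human HepaRG liver cells are quantified by qRT-PCR after 48 h exposure to test chemicals (maximum 100 uM, half-log steps). Values are fitted in both directions relative to 0.5% DMSO vehicle.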

[19] = read-out: Cytochrome P450 (CYP1A1), CYP1A1 (gene 1543); test: LTEA_HepaRG_CYP1A1: Life Technologies and Expression Analysis (LTEA) Assay for Cytochrome P450 (CYP1A1) using HepaRG (AID 2283454)
Method in brief: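 Differentiated HepaRG cells in serum-free induction medium were exposed in duplicate for 48 h to eight half-log concentrations up to 100 uM in 0.5% DMSO. CYP1A1 mRNA was quantified by TaqMan qRT-PCR, normalized to ACTB, GAPDH and POLR2A.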

Measured: AC50

Chain of Fatty acid synthase (Homo sapiens) (P49327 whole entry, looked up): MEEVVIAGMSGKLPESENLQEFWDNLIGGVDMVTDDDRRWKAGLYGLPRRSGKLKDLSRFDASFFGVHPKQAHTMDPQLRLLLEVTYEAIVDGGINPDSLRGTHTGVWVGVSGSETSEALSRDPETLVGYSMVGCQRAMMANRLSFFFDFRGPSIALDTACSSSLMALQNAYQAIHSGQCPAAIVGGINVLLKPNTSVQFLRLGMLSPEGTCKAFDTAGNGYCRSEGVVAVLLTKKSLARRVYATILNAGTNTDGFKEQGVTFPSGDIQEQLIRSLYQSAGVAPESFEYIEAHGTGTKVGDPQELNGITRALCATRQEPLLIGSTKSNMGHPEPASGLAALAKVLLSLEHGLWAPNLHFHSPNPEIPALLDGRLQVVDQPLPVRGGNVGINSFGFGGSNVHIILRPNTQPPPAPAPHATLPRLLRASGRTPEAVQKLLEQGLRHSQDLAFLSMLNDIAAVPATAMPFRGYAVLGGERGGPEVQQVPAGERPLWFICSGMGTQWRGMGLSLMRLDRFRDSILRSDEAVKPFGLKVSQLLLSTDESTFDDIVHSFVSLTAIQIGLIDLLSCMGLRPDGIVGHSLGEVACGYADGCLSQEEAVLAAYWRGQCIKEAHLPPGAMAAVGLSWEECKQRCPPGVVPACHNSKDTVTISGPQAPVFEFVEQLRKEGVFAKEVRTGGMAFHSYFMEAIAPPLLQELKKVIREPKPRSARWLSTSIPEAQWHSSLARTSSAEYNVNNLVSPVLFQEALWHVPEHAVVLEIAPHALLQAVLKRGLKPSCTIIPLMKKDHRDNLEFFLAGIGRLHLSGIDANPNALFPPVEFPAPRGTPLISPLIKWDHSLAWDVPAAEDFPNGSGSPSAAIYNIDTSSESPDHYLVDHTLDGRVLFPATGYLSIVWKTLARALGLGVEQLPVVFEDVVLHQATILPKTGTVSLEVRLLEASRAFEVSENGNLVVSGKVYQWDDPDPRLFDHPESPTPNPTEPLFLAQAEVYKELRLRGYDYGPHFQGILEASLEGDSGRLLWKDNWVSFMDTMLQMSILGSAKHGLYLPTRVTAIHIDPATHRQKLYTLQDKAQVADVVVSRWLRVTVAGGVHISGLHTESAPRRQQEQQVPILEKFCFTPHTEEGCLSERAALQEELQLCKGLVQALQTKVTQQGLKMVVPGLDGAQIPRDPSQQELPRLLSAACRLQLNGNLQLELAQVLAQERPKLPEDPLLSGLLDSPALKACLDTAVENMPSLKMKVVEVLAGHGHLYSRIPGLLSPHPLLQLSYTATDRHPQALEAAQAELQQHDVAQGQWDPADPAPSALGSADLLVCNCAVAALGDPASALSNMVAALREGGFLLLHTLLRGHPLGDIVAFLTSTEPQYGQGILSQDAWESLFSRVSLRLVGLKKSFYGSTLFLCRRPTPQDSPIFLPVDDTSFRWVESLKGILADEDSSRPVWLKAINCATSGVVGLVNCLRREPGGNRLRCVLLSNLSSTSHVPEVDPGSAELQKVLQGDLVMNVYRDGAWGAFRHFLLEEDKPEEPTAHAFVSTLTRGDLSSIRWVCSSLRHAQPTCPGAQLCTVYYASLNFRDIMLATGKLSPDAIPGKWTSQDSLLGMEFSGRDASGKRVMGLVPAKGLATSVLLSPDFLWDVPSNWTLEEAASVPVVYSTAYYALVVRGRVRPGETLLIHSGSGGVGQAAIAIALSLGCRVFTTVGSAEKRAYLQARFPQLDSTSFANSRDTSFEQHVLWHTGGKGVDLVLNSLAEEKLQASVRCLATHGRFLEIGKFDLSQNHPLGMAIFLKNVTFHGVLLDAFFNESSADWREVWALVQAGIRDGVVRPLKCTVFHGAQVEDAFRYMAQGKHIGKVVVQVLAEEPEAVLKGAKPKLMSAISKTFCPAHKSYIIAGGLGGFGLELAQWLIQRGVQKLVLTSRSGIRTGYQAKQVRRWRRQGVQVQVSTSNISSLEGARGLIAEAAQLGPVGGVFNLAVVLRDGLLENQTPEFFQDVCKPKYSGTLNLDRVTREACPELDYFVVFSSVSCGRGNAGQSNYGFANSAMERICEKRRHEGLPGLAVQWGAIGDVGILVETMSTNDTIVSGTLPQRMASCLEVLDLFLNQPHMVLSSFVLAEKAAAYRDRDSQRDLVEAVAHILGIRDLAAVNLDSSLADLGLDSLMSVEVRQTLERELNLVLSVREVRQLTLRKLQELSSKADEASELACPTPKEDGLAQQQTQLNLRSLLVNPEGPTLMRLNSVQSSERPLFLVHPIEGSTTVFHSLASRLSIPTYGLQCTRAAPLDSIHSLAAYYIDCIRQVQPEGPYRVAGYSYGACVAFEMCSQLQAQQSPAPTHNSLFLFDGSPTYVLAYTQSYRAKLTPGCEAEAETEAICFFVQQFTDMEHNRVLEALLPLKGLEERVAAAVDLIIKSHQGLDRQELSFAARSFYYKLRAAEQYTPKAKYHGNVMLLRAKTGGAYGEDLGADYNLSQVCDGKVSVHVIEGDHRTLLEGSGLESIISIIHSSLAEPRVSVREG
Chain of Broad substrate specificity ATP-binding cassette transporter ABCG2 (Homo sapiens) (Q9UNQ0 whole entry, looked up): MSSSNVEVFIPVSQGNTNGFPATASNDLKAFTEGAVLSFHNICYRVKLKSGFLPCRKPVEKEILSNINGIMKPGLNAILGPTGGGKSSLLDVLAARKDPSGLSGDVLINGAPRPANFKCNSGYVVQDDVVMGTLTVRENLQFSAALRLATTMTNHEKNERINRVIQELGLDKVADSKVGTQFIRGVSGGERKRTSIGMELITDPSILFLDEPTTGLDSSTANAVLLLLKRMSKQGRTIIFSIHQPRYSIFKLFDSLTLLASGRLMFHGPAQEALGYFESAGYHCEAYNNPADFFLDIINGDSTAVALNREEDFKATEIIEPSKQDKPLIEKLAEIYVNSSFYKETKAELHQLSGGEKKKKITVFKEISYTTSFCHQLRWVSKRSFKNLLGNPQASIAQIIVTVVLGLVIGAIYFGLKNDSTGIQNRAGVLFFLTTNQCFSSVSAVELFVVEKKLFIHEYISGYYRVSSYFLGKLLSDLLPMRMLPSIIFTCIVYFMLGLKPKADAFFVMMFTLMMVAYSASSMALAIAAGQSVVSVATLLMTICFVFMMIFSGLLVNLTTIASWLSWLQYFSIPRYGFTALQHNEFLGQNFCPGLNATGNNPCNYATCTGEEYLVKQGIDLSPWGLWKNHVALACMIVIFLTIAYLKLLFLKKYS

CN1CCC[C@H]1c1cccnc1
not listed: [19]
inactive: all other assays above

CCc1ccc(CCOc2ccc(CC3SC(=O)NC3=O)cc2)nc1 (stereo not drawn)
inactive: [1] | [2] | [3] | [8] | [9] | [11] | [14] | [16]
active: [4] 80.4 µM | [5] 50 µM | [6] 83.4 µM | [7] 78.7 µM | [10] 50 µM | [12] 11.2 µM | [13] 11.9 µM | [15] 76.8 µM | [17] 36.4 µM | [18] 50 µM

CCCCCCCCC(=O)O
not listed: [19]
inactive: all other assays above

COc1ccc([N+](=O)[O-])cc1N
not listed: [19]
inactive: all other assays above

Cc1oc(-c2ccccc2)nc1CCOc1ccc(C[C@H](Nc2ccccc2C(=O)c2ccccc2)C(=O)O)cc1
active: [1] 92.4 µM | [2] 31.9 µM | [5] 23.6 µM | [6] 29.4 µM | [7] 26.4 µM | [8] 30 µM | [10] 12.4 µM | [11] 64.6 µM | [12] 26.5 µM | [13] 58.4 µM | [14] 32.5 µM | [15] 23.6 µM | [16] 28.9 µM | [17] 27.7 µM | [18] 22.6 µM
inactive: [3] | [4] | [9]

CC#C[C@]1(O)CC[C@H]2[C@@H]3CCC4=CC(=O)CCC4=C3[C@@H](c3ccc(N(C)C)cc3)C[C@@]21C
inactive: [3] | [8] | [14]
active: [1] 22 µM | [2] 4.54 µM | [4] 39.2 µM | [5] 86.2 µM | [6] 34.2 µM | [7] 33.4 µM | [19] 50 µM | [10] 72.6 µM | [11] 91.2 µM | [12] 26.9 µM | [13] 12 µM | [15] 24.7 µM | [16] 2.42 µM | [17] 29.8 µM | [18] 79.1 µM
